Compounds with a hit are over-represented: about 1.6% of the library has one in this group of screens.
Peg3 imprint: induces erasure of genomic imprints in mouse ES cells; mouse ES Peg3-LacZ reporter, beta-gal luminescence, 40 h; actives 0.02% (n = 110,000); Potency, µM (titrated, usually from 60.7 µM), for the others: at the top dose activity change, positive = activation, most hits filed as activators; AID 1948
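Gelatin-coated wells received 300 freshly trypsinized female ES cells with a Peg3LacZ-Neo reporter on the maternal allele, then incubated 40 hours at 37C. BetaGlo was added for 5 minutes at room temperature before a single luminescence read.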
p53ts 39C kill: p53ts cell cytotoxicity, nonpermissive temperature; Potency, µM (titrated, usually from 46.1 µM), for the others: at the top dose activity change, negative = cell killing, hits mostly cytotoxic; actives 1.5% (n = 130,000); H1299-p53A138V viability at 39C, ATP luminescence, 24 h; also: % is scaled to controls: 0 for no effect and ±100 for the full control effect; nearly all actives have a fitted effect of over 55% in size
p53ts 32C tox: kills p53ts cells at the permissive temperature | H1299-p53A138V at 32C, ATP luminescence viability, 24 h | Potency, µM (series often up to 46.1 µM), for the others: top-dose activity change, negative = cytotoxicity, most hits filed as cytotoxic | actives 0.93% (n = 130,000) | AID 924;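 also: 0% = DMSO and -100% = full killing by reference compound; nearly all actives have a fitted effect of over 55% in size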
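H1299-p53 A138V cells (temperature-sensitive p53) exposed 24 h to up to 46 uM compound at 32C, where p53 is wild-type in conformation. Viability read as ATP luminescence and normalised to DMSO and 100 uM tamoxifen. AC50 fitted with the Hill equation.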
Numbers without * were called inactive; ? = inconclusive; . = not tested or not shown; [ ] = another dose, or the depositor's remark. Calls follow the shape of the dose curve; as a rule, active = well fitted curve in the direction sought with a large enough effect; inconclusive = small, poorly fitted or top-dose-only effect, or another doubt; inactive = no such curve, though single readings can be large; an effect the other way counts as inactive or inconclusive. Potency is read from the fitted curve at half-maximal effect.

SMILES | Peg3 imprint | p53ts 39C kill | p53ts 32C tox
Oc1cccc2ccc(Nc3ccccn3)nc12 | . | 10µM* | 16µM*
CCc1ccc(CNCc2c(C(=O)O)n(Cc3ccc(C)cc3)c3cc(C)ccc23)cc1 | -15%[10.9 µM] | -87% | -25%
O=C(NCCCN1CCN(c2ccccc2F)CC1)c1nnc(Cc2ccc(Cl)cc2Cl)o1 | -13%[10.9 µM] | ? | 3%
CCCN1CCN(CCCNC(=O)c2cc3c(s2)-c2ccccc2OC3)CC1 | -12%[10.9 µM] | ? | -17%
COc1ccccc1NC(=O)c1nc(SCc2ccc(F)cc2)ncc1Cl | -12%[10.9 µM] | -2% | 1%
CC(C)(C)c1ccc(C(=O)/C=C2\NC(=O)CS2)cc1 | -57% | 7.9µM* | 10µM*
Cc1ccc(NC(=O)N2CCc3ccccc32)cc1 | . | 5µM* | 4.5µM*
CCc1ccccc1NC(=O)Cn1nnc(-c2nc(-c3ccc(C)cc3)no2)c1N | 3%[10.9 µM] | -10% | 4%
COc1ccc(-n2ccn(Cc3ccccc3Cl)c(=O)c2=O)cc1OC | -11%[10.9 µM] | 4% | 5%
O=C(Nc1ccc2c(c1)OCO2)c1noc2c1CCCCC2 | -75% | 16µM* | 16µM*
CCOC(=O)c1c(-c2ccccc2)oc2ccc(NS(=O)(=O)c3ccccc3)cc12 | -26%[10.9 µM] | 16µM* | 43%
CC(=O)Nc1ccc(NC(=O)CCc2c(C)nc3c(c(C)nn3-c3ccccc3)c2C)cc1 | -6%[10.9 µM] | -11% | -3%
COc1ccc(-c2cn3ccc4ccccc4c3n2)cc1 | . | 11µM* | ?
Cc1ccc(Nc2nc(N)nc(CSc3nnnn3-c3ccccc3)n2)cc1 | -13% | 12% | 8%
Cc1ccc(OCCn2cc(C(=O)C3CCCCC3)c3ccccc32)cc1 | -8%[10.9 µM] | -27% | 5%
c1ccc(Nc2ccccc2Nc2ccccn2)nc1 | 0% | 5% | 2%
c1ccc2sc(N3CCN(Cc4ccc5c(c4)OCO5)CC3)nc2c1 | -5% | -12% | 5%
O=C(CCCn1c(=O)c2cccn2c2ccccc21)NCCc1ccc(Cl)cc1 | -22%[10.9 µM] | 13µM* | 10µM*
O=C1c2c(O)ccc([N+](=O)[O-])c2C(=O)c2c([N+](=O)[O-])ccc(O)c21 | -37% | 16µM* | 0%[1.84 µM]
Cc1ccc(NC(=O)c2ccc(NC(=O)N3CCSc4ncccc43)cc2)c(Cl)c1 | -12%[10.9 µM] | ? | 10µM*
Cc1cc(O)c(C(C)(C)C)cc1Sc1cc(C(C)(C)C)c(O)cc1C | -28% | 16µM* | 12%[1.84 µM]
CCOC(=O)c1ccc(NS(=O)(=O)c2ccc3[nH]c4c(c3c2)CCCCC4)cc1 | -13%[10.9 µM] | 16µM* | ?
Cc1nn(CC(=O)NCCc2ccccc2Cl)c(=O)c2nn(-c3ccccc3)c(C)c12 | 3%[10.9 µM] | -4% | 4%
CCCCOc1ccc(C(=O)Nc2cc(-c3cn4cccnc4n3)ccc2OC)cc1 | -12%[10.9 µM] | -20% | -4%
COc1ccc(OC)c(NC2=NC3(CCCC3)N=C(N)N2)c1 | -10% | 6% | -5%
SMILES | Peg3 imprint | p53ts 39C kill | p53ts 32C tox
COc1ccc(-c2ccc3c(N)c(C(=O)c4ccc(OC)c(OC)c4)sc3n2)cc1 | 18%[10.9 µM] | ? | -23%
CN(C(=O)CSc1nc2ccccc2n1CC(=O)NCc1ccc(F)cc1)c1ccc(F)cc1 | -4%[10.9 µM] | -17% | -1%
CCOC(=O)c1c(C)[nH]c(C)c1S(=O)(=O)N1CCN(c2ccccc2OC)CC1 | 2%[10.9 µM] | -19% | 7%
O=C(Nc1cc(F)ccc1F)C1COc2ccccc2C1 (centres undefined) | -8%[10.9 µM] | -3% | -1%
Clc1ccccc1-c1ccc2ncnc(N3CCNCC3)c2c1 | 10µM* | 5% | 28%
CN(C)c1nc(N)nc(CSc2nc3cc(Cl)ccc3o2)n1 | -20% | 10% | -9%
COc1cccc(-c2ccc3c(N)c(C(=O)c4ccc(Br)cc4)sc3n2)c1 | -13%[10.9 µM] | 13µM* | ?
O=C(NCCc1ccccc1)C(=O)NCC(c1cccnc1)N1CCN(c2ccc(F)cc2)CC1 (centres undefined) | -19%[10.9 µM] | 20µM* | ?
CC(=O)c1cccc(NC(=O)c2cc(-c3ccc(C)cc3)on2)c1 | 1% | -28% | ?
O=C(Cn1cc(C(=O)C2CCCCC2)c2ccccc21)Nc1ccccc1Cl | -10%[10.9 µM] | -2% | -10%
Cc1ccccc1NS(=O)(=O)c1ccc2[nH]cc(C(=O)NC(C)c3ccccc3)c(=O)c2c1 (centres undefined) | -9%[10.9 µM] | -4% | 13%
CC(=O)c1cccc(NC(=O)c2cc(-c3ccc4c(c3)OCCO4)on2)c1 | -8%[10.9 µM] | 2.5µM* | 1.3µM*
[O-][N+]1=C2CCC/C(=N\O)C2=NC12CCCCC2 | 5% | 0% | 1%
COc1ccc(C(=O)Nc2ccccc2C(=O)OCc2cc(=O)n3nc(C4CC4)sc3n2)cc1 | ? | -29% | -6%
CN1CCN(c2ncc3nc(-c4cccc(C#N)c4)c(=O)n(C[C@H]4CCCO4)c3n2)CC1 | -21% | 2% | -10%
COc1cccc(C(=O)Nc2nc3c(s2)CCCC3)c1 | -51%[10.9 µM] | 13µM* | 10µM*
Cc1oc(-c2ccc(Cl)cc2)nc1CSc1nc2ncccc2[nH]1 | . | . | 9%
O=C(NC1=NCCS1)Nc1ccccc1 | -87% | 16µM* | 10µM*
O=S(=O)(c1ccccc1)N1CCC[C@@]2(CCN(c3cccc(-c4ccccc4)c3)C2)C1 | . | -15% | -8%
Cc1cc(O)c2c(C)c(CC(=O)NCc3ccccc3Cl)c(=O)oc2c1 | 27%[10.9 µM] | -12% | 5%
O=c1nc2n(c3c1oc1ccccc13)Cc1ccccc1-2 | -2% | 14% | 10%
Nc1ccc2oc(-c3ccc4nc[nH]c4c3)nc2c1 | . | 14µM* | 8.9µM*
COC(=O)Nc1nnc(-c2ccccc2Cl)s1 | ? | 13µM* | 10µM*
c1ccc(-c2noc(-c3ccc4ccccc4c3)n2)nc1 | -91% | 0.63µM* | 0.32µM*
COc1ccc(NC(=O)CSc2nncs2)cc1OC | 0% | -4% | 0%
SMILES | Peg3 imprint | p53ts 39C kill | p53ts 32C tox
Cc1noc(-c2ccc(-c3noc(-c4ccccc4)n3)cc2)n1 | -74%[10.9 µM] | -14% | -3%
Fc1ccc(Cn2c(-c3cccc(Br)c3)nc3ccccc32)cc1 | -5%[10.9 µM] | -8% | 3%
COc1cc(OC)cc(-c2nc3ccccc3c(=O)o2)c1 | . | 22% | -5%
CNc1ccc(-c2nc(-c3ccccn3)no2)cc1[N+](=O)[O-] | -6%[10.9 µM] | -11% | -2%
O=C(Nc1ccc2c(c1)OCO2)c1ccc(Br)s1 | -46% | ? | 13µM*
Cc1ccc(-c2nc3ccccc3s2)cc1NC(=O)COc1ccccc1 | -12%[10.9 µM] | -25% | -9%
COCCN(CCOC)S(=O)(=O)c1ccc(C(=O)Nc2nnc(C)o2)cc1 | -3% | -4% | -1%
Nc1ccc2oc(-c3cccc(Br)c3)nc2c1 | -63% | ? | ?
FC(F)(F)c1ccccc1-c1ccc2ncnc(NCc3cccnc3)c2c1 | -20% | -9% | 4%
COc1ccc(NC(=O)CCS(=O)(=O)c2nc(-c3ccc4c(c3)OCO4)cc(C(F)(F)F)n2)c(OC)c1 | -4%[10.9 µM] | ? | ?
COc1ccc(-c2cnc(SCC(=O)Nc3ccc4c(c3)OCO4)n2Cc2ccco2)cc1 | -22% | 36% | 1%
CCOC(=O)c1cccc(NS(=O)(=O)c2cc(-c3cnc(C4CC4)o3)ccc2C)c1 | -7%[10.9 µM] | 27% | 23%
CN(C)c1ncc2nc(-c3ccc(F)cc3)c(=O)n(-c3ccccc3)c2n1 | 9% | 3% | 4%

Compound activity deposited in PubChem BioAssay by National Center for Advancing Translational Sciences (NCATS).
